The whole screen tested about 360,000 compounds, of which about 3,700 (1%) were called active. Inconclusive results (about 2%) are left out.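 How the source made its calls: active means normalized GFP-positive differentiation at or above the plate's own cutoff, the solvent-only control mean plus 3 SD; inconclusive means no clear call, values can overlap the other calls; inactive means the rest.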 The sample as a whole holds a higher share of actives than the screen did.
Assay: HoxA9-arrested leukemia cell differentiation promoters – flow cytometry, MLPCN library, primary screen (AID 624256);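 on GFP+ MAC1+ double positive: cells exposed to compound for four days before flow analysis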;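 on normalized GFP-positive differentiation: cells exposed to compound for four days before flow analysis; 0% = DMSO wells and 100% = fulvestrant positive control at 5 µM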
Settings: ER-HoxA9 myeloid progenitors, lysozyme-GFP differentiation, at 10 µM; GFP+ MAC1+ double positive: measured here: differentiation confirmed by MAC1 staining, stronger effect = higher value; normalized GFP-positive differentiation: stronger effect = higher value

SMILES | GFP+ MAC1+ double positive [%] | outcome | normalized GFP-positive differentiation
CN(C)CCCOc1ccc(-c2ccc3nccn3c2)cn1 | 0.4 | inactive | 
Cc1ccc(/C=C2\SC(=S)N(CCC(=O)Nc3ccc(O)cc3)C2=O)cc1 | 17.3 |  | 264% (active)
CCN1CC(CN(C)Cc2nc(-c3ccc(Cl)cc3)no2)CC1=O (centres undefined) | 0.3 | inactive | 
CCCCOCCCNC(=O)C[C@@H]1C[C@@]2(C(=O)OC)CCCCC=C2N(CCC2=CCCCC2)C1=O | 1.3 | inactive | 
CCOC(=O)C1=CC[C@@H](c2ccccc2)N(S(=O)(=O)c2ccc(C)cc2)[C@H]1c1ccc(CC)cc1 | 0.9 | inactive | 
C=CCn1c(SCc2cccc(F)c2)nc2cc(C(=O)N3CCC(C(N)=O)CC3)ccc2c1=O | 0.5 | inactive | 
CC(=O)N1Cc2cc(C(=O)NCc3cccc(F)c3)nc(-c3cccc(C4=CCCCC4)c3)c2[C@H]1CCO | 1.2 | inactive | 
COc1ccc(CN2CCC(C)(Oc3cccc(F)c3)C2)c2ccccc12 (centres undefined) | 0.4 | inactive | 
COc1cc2[nH]c(O)c(C=O)c2cc1OC | 0.7 | inactive | 
Cc1ccc(-c2c(N)nc3ncccn23)cc1 | 1.5 | inactive | 
COc1ccc(C2CC(c3cccc(OC)c3)=NN2c2ccc(S(N)(=O)=O)cc2)cc1 (centres undefined) | 8.9 |  | 14.9% (active)
NC(c1csc(NC(=O)Nc2cccc(C(F)(F)F)c2)n1)C1CCCCC1 (centres undefined) | 1.4 | inactive | 
CCOC(=O)[C@]12CCCC=C1N(Cc1ccc(Cl)cc1Cl)C(=O)[C@H](CC(=O)N1CCCCC1)C2 | 0.5 | inactive | 
CC1=C(C(=O)N2CCOCC2)CC(CC(=O)NCc2cccs2)C(=O)N1CCCN1CCCC1=O (centres undefined) | 1.4 | inactive | 
CC(=O)N(CCCN(C)C)c1nc2ccc(C)cc2s1 | 0.6 |  | 33.5% (active)
CC1=C(C(N)=O)C(c2ccc3c(c2)OCO3)n2nc(-c3cccc(C)c3)nc2N1 (centres undefined) | 2 |  | 8.9% (active)
OC(c1ccc(Cl)c(F)c1)c1ncc(-c2ccccc2Cl)[nH]1 (centres undefined) | 1.3 | inactive | 
C=CCOc1ccc(/C=C/C(=O)OCC(=O)NC(C)c2ccc(F)cc2)cc1 (centres undefined) | 0.7 | inactive | 
S=C(NCCCc1cnc[nH]1)NCCCN(Cc1ccc(Cl)c(Cl)c1)c1ccc(Br)cn1 | 1.1 | inactive | 
CC(C)(C)SCCNC(=O)c1cccc([N+](=O)[O-])c1 | 1.8 | inactive | 
CNc1nc2c(C)cccn2c(=O)c1C=Nc1ccc(OC)cc1 | 0.6 | inactive | 

SMILES | GFP+ MAC1+ double positive [%] | outcome | normalized GFP-positive differentiation
CC(C)NC(=O)N1Cc2cc(C(=O)NCC(F)(F)F)nc(-c3cccc(-c4cc5ccccc5o4)c3)c2[C@@H]1CCO | 1.5 | inactive | 
COc1ccc(CCNC(=O)/C(C#N)=C2\N=C(NC(=O)c3cccs3)c3ccccc32)cc1 | 0.9 |  | 28.9% (active)
CN=c1scc(-c2cc(OC)ccc2OC)n1/N=C/c1c(C)[nH]c2ccccc12 | 1.2 | inactive | 
CC(NC(=O)COC(=O)CCC(=O)c1ccc(Cl)cc1)c1ccccc1 (centres undefined) | 0.8 | inactive | 
CCOC(=O)c1c(-c2ccccc2)oc2ccc(OCC(=O)NN)cc12 | 1.9 |  | 26.6% (active)
O=c1nc(NO)ccn1C1CCCO1 (centres undefined) | 1.8 | inactive | 
CC(C)n1cnc2c(NCc3ccccc3)cc(OCC3CCN(C)CC3)cc21 | 8.3 |  | 28.4% (active)
COC(=O)[C@]12CCCCC=C1N(Cc1ccco1)C(=O)[C@H](CC(=O)NCCCCc1ccccc1)C2 | 0.4 | inactive | 
CC(C)c1cccc(C(C)C)c1Nc1cn[nH]c1 | 0.2 | inactive | 
Cc1ccc2[nH]c(=O)c(-c3nc4c(C)cccn4c3NCc3ccco3)cc2c1 | 0.8 | inactive | 
C=C1C(=O)[C@]23C[C@H]1CCC2[C@@]1(C)C(C[C@@H]3O)[C@](C)(C(=O)O)CC[C@@H]1O (some centres undefined) | 3.8 |  | 13.1% (active)
O=C(c1ccccc1)N1CCC(CC2CC(c3ccc(Cl)cc3)=NO2)(C(=O)NCC2CCCCC2)CC1 (centres undefined) | 1.5 | inactive | 
Cc1cc(=O)oc(C)c1C(=O)Nc1cnc2ccccc2c1 | 1 |  | 6.77% (active)
N#C/C(=C/c1ccc(N2CCOCC2)o1)C(=O)N1CCOCC1 | 0.4 | inactive | 
COc1ccc2nc(-c3ccccn3)ccc2c1 | 0.3 | inactive | 
Cc1ccc(C(=O)OCC(=O)N2CCCCCC2)cc1S(=O)(=O)N1CCOCC1 | 0.9 | inactive | 
CCN(CC)c1ccc([N+](=O)[O-])cc1C(=O)O | 0.9 | inactive | 
COc1ccc(C(=O)C(OP(=O)(OC)OC)c2ccccc2OC)cc1 (centres undefined) | 2 | inactive | 
COC(=O)[C@]12CCCCC=C1N(Cc1ccc3c(c1)OCO3)C(=O)[C@H](CC(=O)N1CCOCC1)C2 | 1.1 | inactive | 
Cc1cccn2c(=O)c(C=O)c(Nc3ccc(S(N)(=O)=O)cc3)nc12 | 0.8 | inactive | 
COC(=O)[C@@]12C[C@@H](CC(=O)NCc3cccc(C(F)(F)F)c3)C(=O)N(Cc3ccco3)C1=CCC(C)(C)C2 | 3.5 | inactive | 

Source: PubChem BioAssay AID624256 (NMMLSC, 2012)
